Compound activity deposited in PubChem by several laboratories.
A selection: hits, their analogues and other compounds. The true share with any hit is near 27%.
CYP2C9 inhib = human CYP2C9 inhibition; CYP2C9 Supersomes, luciferin-H conversion, luminescence; inhibition, % at 5 µM; 96,000 compounds, 20% hits;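 active means blocking of liver enzyme CYP2C9 beyond about 50% at 5 µM, limit read from the data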
Target sequence (P11712 whole entry, looked up): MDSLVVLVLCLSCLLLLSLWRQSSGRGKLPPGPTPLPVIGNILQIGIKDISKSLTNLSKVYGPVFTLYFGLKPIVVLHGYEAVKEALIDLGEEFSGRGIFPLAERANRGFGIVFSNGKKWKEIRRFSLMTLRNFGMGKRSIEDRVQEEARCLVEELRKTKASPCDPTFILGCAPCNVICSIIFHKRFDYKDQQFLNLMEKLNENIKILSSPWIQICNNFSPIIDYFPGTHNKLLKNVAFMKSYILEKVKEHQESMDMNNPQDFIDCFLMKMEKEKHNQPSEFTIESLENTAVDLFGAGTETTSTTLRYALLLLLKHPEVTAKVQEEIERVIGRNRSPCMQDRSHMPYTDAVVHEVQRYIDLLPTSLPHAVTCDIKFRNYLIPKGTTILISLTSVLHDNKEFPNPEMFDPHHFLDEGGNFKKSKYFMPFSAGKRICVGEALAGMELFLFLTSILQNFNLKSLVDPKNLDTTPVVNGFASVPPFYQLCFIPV
CYP2C9 activ = CYP2C9 (human) activation; P11712; recombinant CYP2C9, luciferin-H conversion, luminescence; active compounds read high; factor 1 = untreated enzyme, 0 = blocked; activation factor at 5 µM; 96,000 compounds, 1.4% hits; AID 1024;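 active means activation factor of 2 or more for CYP2C9 at a 5 µM dose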;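 further: 0 = sulfaphenazole-blocked wells and 1 = vehicle-only wells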
sEH act = increases human soluble epoxide hydrolase activity. activation, % at 2 µM. purified human sEH enzymatic activity, activator screen. P34913. 91,000 compounds, 0.04% hits; in the data active means activation above about 37%
sEH inhibitor = inhibitors of human soluble epoxide hydrolase. inhibition, % at 2 µM. AID 707. recombinant human sEH enzymatic activity assay. 91,000 compounds, 0.34% hits. P34913; in the data active means inhibition above about 80%
CYP2C19 inh = inhibitors of human CYP2C19. P33261. CYP2C19 Supersomes, luciferin-H EGE luminescence, 30 min. inhibition, % at 5 µM. 96,000 compounds, 21% hits. AID 778;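 active means CYP2C19 inhibition above a set limit at 5 µM in the primary screen, cut at about 50% in these data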;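 further: plate controls were negative control wells for no effect and 2.5 mM tranylcypromine positive control for full effect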
CYP2C19 activ = cytochrome P450 2C19 (human) activation | P33261 | AID 1025 | activation factor at 5 µM | recombinant CYP2C19, luciferin-H EGE luminescence; active compounds read high; 0 = fully inhibited enzyme, 1 = untreated enzyme | 96,000 tested, under 10 active;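 active means activation factor of at least 2 at 5 µM in the primary screen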;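 further: 0 = wells with 2.5 mM tranylcypromine and 1 = vehicle-only wells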
* marks the source's active call; other numbers are inactive results; . = no result shown.

SMILES | CYP2C9 inhib | CYP2C9 activ | sEH act | sEH inhibitor | CYP2C19 inh | CYP2C19 activ
CC(=NCCN1CCCCC1)c1c(O)[nH]c(=O)[nH]c1=O | 9 | 0.9 | 0 | -2 | 22 | 0.8
O=c1[nH]c(=S)n(CCC2=CCCCC2)c(O)c1C=NCCCn1ccnc1 | 98* | 0 | -3 | 2 | 93* | 0.1
CN(CC(=O)Nc1ccccc1-c1ccccc1)C1CCCCC1 | . | . | 2 | 2 | . | .
CC(=O)Nc1ccccc1C(=O)OCc1ccc(C(=O)c2ccccc2)cc1 | 72* | 0.3 | 8 | -9 | 38 | 0.6
O=c1[nH]c(=O)n(CCC2=CCCCC2)c(O)c1C=NCCCn1ccnc1 | 97* | 0 | -25 | 25 | 86* | 0.1
CCC(=NCc1cc(OC)cc(OC)c1)c1c(O)n(C)c(=O)n(C)c1=O | 81* | 0.2 | -8 | 7 | 29 | 0.7
CC(=O)C1C2c3ccccc3OC1(C)N=c1s/c(=C/c3cnn(C)c3)c(=O)n12 (stereo unspecified) | 26 | 0.7 | 0 | 0 | 6 | 0.9
O=c1cccc2n1CC1CC2CN(c2ncnc3c2cnn3-c2ccc(Cl)cc2)C1 (stereo unspecified) | 12 | 0.9 | . | . | -15 | 1.1
CCOC(=O)c1ccc(N2C(=O)CC(N3CC=C(c4ccc(F)cc4)CC3)C2=O)cc1 (stereo unspecified) | 64* | 0.4 | 6 | -6 | 37 | 0.6
OC1(c2ccc(F)cc2)CC2CCC(C1)N2Cc1nnnn1C1CCCC1 (stereo unspecified) | 81* | 0.2 | -8 | 6 | 88* | 0.1
O=C(c1cc2c(s1)CCCCCC2)N1CCC2(CC1)OCCO2 | 73* | 0.3 | 3 | -2 | 97* | 0
O=C(CSc1ccccc1)N1CCC2(CC1)OCCO2 | 23 | 0.8 | -20 | 20 | 98* | 0
CCOC(=O)C1SC2(C(F)F)CC1(O)c1c(c(OC)c3occc3c1OC)O2 (stereo unspecified) | 97* | 0 | -7 | 10 | 100* | 0
Cc1nn(C)c(C)c1P(=S)(c1c(C)nn(C)c1C)N(C)C | 2 | 1 | 13 | -13 | 6 | 0.9
CC(C)c1cccc(C(C)C)c1OCCn1ccnc1 | 78* | 0.2 | -61 | 60 | 99* | 0
Cc1nnc2ccc(N3CCN(C)CC3)nn12 | -18 | 1.2 | . | . | -22 | 1.2
C=CCn1c(O)c(C(CC)=NC(C)c2ccccc2)c(=O)[nH]c1=O (stereo unspecified) | 63* | 0.4 | . | . | 66* | 0.3
CCCSP1(=S)NCCCO1 (stereo unspecified) | 13 | 0.9 | . | . | 7 | 0.9
Cc1nnc(SCc2nc3ccccc3c(=O)n2-c2ccccc2Cl)n1N | 3 | 1 | 6 | -1 | 13 | 0.9
COc1ccc(N2C(=O)CC(N3CCC(n4c(=O)[nH]c5ccccc54)CC3)C2=O)cc1 (stereo unspecified) | -9 | 1.1 | 10 | -12 | 18 | 0.8
O=C(c1ccc(CS(=O)(=O)c2ccccc2)o1)N1CCC2(CC1)OCCO2 | 47 | 0.5 | -8 | 9 | 81* | 0.2
CC(=O)c1ccc2c(c1)C1C(Cl)C(Sc3ccccc3[N+](=O)[O-])CC1C(c1ccccc1)N2 (stereo unspecified) | 74* | 0.3 | -18 | 21 | 44 | 0.6
O=C(c1ccccc1)c1cn(CC(=O)N2CCCC2)c2ccccc12 | 12 | 0.9 | 5 | -6 | 10 | 0.9
Cc1onc(-c2ccccc2)c1C(=O)N1CCC2(CC1)OCCO2 | -3 | 1 | 8 | -7 | 46 | 0.5
CC1C(c2cccs2)=[N+]([O-])C(C)(C(=O)c2ccc(Cl)cc2)N1O (stereo unspecified) | . | . | -2 | 2 | . | .
SMILES | CYP2C9 inhib | CYP2C9 activ | sEH act | sEH inhibitor | CYP2C19 inh | CYP2C19 activ
O=c1[nH]c(=S)n(Cc2ccc(F)cc2)c(O)c1C=NCc1cccnc1 | 15 | 0.8 | 11 | -15 | 66* | 0.3
Cn1c(O)c(C(=N)COc2cccc(Cl)c2)c(=O)n(C)c1=O | 4 | 1 | 4 | -6 | -6 | 1.1
CC12CCCCC1=NC(c1ccc(Br)cc1)N2O (stereo unspecified) | 12 | 0.9 | . | . | 38 | 0.6
O=C(c1ccc2c(c1)ncn2C1CCCCC1)N1CCC2(CC1)OCCO2 | -10 | 1.1 | 18 | -17 | 5 | 1
CC(=NCCN1CCCCC1)c1c(O)n(-c2ccc(Cl)cc2)c(=O)[nH]c1=O | 9 | 0.9 | 4 | -2 | 8 | 0.9
COCCCn1c(N)c(C(=O)NCCC(C)C)c2nc3ccccc3nc21 | 26 | 0.7 | 13 | -12 | 5 | 1
O=C(Cn1ncc2c3ccccc3n(Cc3cccc(Cl)c3)c2c1=O)N1CCC2(CC1)OCCO2 | 91* | 0.1 | . | . | 79* | 0.2
Cc1cccn2c(=O)c3c(nc12)N1CCC(Cc2ccccc2)CC1C1(C3)C(=O)N(C)C(=O)N(C)C1=O (stereo unspecified) | 91* | 0.1 | -7 | 4 | 42 | 0.6
O=C(Cc1ccc(Br)cc1)N1CCN(Cc2ccccc2)CC1 | 87* | 0.1 | 3 | -5 | 84* | 0.2
CN1CCN(C(=O)COc2ccc3ccccc3c2Br)CC1 | -26 | 1.3 | . | . | 66* | 0.3
CCOC(=O)N(C)c1ccc(C(O)(C(=O)OC)C(F)(F)F)cc1 (stereo unspecified) | . | . | 6 | 0 | . | .
CCCCn1c(O)c(C=NC2CCCCC2N)c(=O)[nH]c1=O (stereo unspecified) | -25 | 1.3 | -6 | 6 | -16 | 1.2
CCOP(=S)(OCC)SCC(=O)NC(C(=O)O)C(C)C (stereo unspecified) | 92* | 0.1 | 27 | -29 | 7 | 0.9
CCCCCCn1c(=O)c(C(=O)Nc2ccncc2)c(O)c2ccccc21 | 42 | 0.6 | . | . | 22 | 0.8
O=c1[nH]c(=O)n(Cc2ccco2)c(O)c1C=NCc1ccc2c(c1)OCO2 | -3 | 1 | -2 | 2 | -6 | 1.1
O=C(NCc1ccc(C(=O)N2CCC3(CC2)OCCO3)cc1)c1cccc(Br)c1 | 24 | 0.8 | -18 | 19 | 12 | 0.9
CCCCCc1nc2ccccc2c(=O)n1-c1ccc(Cl)cc1[N+](=O)[O-] | 5 | 0.9 | -5 | 9 | 4 | 1
O=C1NC(=O)C(CCc2ccncc2)(c2ccccc2)C(=O)N1 | 93* | 0.1 | 6 | -6 | 55* | 0.4
Cc1ccc(N2C(=O)NC(=O)/C(=C/c3ccc(OC(=O)c4cccs4)cc3)C2=O)cc1 | -2 | 1 | -6 | 4 | 54* | 0.5
CC(=NCc1cccnc1)c1c(O)n(Cc2ccccc2)c(=O)[nH]c1=O | . | . | -9 | 8 | . | .
O=C(COc1ccccc1)N1CCN(C2CC3CCC2C3)CC1 (stereo unspecified) | . | . | 6 | -5 | . | .
Cc1nn(Cc2ccccc2)c(C)c1C(=O)OCC(=O)Nc1ccccc1SCC#N | 96* | 0 | -2 | 1 | 86* | 0.1
Clc1ccccc1Nc1ncnc(-n2cccc2)n1 | 14 | 0.9 | 0 | 2 | 31 | 0.7
CC(C)CC12CN3CCN(CC(C3)C1O)C2 (stereo unspecified) | -3 | 1 | 0 | 1 | -10 | 1.1
